Experimental data taken from PubChem BioAssay.

Each molecule was assayed on Fibrinogen (Alexa647-labelled) (assay: fibrinogen binders on compound microarrays, profiling panel, artefact control for SMM control-protein annotation, biochemical, small-molecule microarray, 635/667 nm fluorescence (AID 1131;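 also: z-score merges 667 nm fluorescence with per-spot signal-to-noise over triplicate slides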)). Conditions: fibrinogen-A647 binding fluorescence, higher = more signal.

Row | SMILES | composite z-score
1 | O=C1c2ccccc2[C@@]2(Cc3ccccc3N(Cc3ccccc3)C2=O)[C@H](c2ccc(CO)cc2)N1Cc1ccccc1Cl | -1.2
2 | CO[C@H]1O[C@H](CO)[C@@H](OC(=O)Nc2ccccc2)[C@H](OC(=O)Nc2ccccc2)[C@H]1OC(=O)Nc1ccccc1 | 1.01
3 | COCCCNC(=O)[C@@]1(CCS(=O)(=O)c2ccccc2)COC(c2ccc(OCCCO)cc2)=N1 | 1.02
4 | COc1ccc(C(O)C2C=CC3C(=O)NC(=O)C3N2Nc2ccc(Cl)cc2Cl)c2ccccc12 (configuration not stated) | 0.925
5 | O=C1C[C@@](C(=O)O)(c2ccc([N+](=O)[O-])cc2)[C@@H](c2ccc(CO)cc2)N1C1CCCCC1 | 0.953
6 | CC(C)(C)N1CC=CC23O[C@@H]4/C=C\CCCOC(=O)C4[C@H]2C(=O)N(CCCCCO)[C@@H]3C1=O (some centres not stated) | -0.865

These molecules were tested against Follistatin (Homo sapiens) (UniProt P19883) (assay: follistatin binders on small-molecule microarrays, primary screen, biochemical, small-molecule microarray, 635/667 nm fluorescence (AID 1132)). Conditions: FST binding, 635 nm fluorescence, higher = more signal.
Sequence of Follistatin (Homo sapiens) (P19883 whole entry, looked up): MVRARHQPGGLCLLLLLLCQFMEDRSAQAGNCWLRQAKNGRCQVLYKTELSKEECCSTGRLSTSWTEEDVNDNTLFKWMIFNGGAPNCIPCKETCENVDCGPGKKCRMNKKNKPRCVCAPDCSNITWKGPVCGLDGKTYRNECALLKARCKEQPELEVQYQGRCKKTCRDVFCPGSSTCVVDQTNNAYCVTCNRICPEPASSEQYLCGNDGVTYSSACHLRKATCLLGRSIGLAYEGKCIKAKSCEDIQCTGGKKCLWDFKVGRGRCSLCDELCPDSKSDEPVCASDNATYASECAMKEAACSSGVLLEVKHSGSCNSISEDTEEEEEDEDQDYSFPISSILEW

Row | SMILES | composite z-score
7 | COCCOC(=O)N1C(=O)[C@@]2(c3cc(C#CCC(C(=O)OC)C(=O)OC)ccc31)[C@H](C(N)=O)[C@H]1C(=O)O[C@H](c3ccccc3)[C@H](c3ccccc3)N1[C@@H]2c1ccc(O)cc1 | 1.33
8 | COc1cc(OC)c(C(O)C2C=CC3C(=O)N(c4ccccc4)C(=O)C3N2Nc2ccc(C(C)C)cc2)cc1Br (configuration not stated) | 0.806
9 | C#CCN1[C@@H](Cc2ccccc2)C(=O)O[C@H](Cc2ccccc2)[C@@H]1/C=C/C1CC1 | 1.27
10 | CN(C)CCCNC(=O)[C@@H]1c2ccccc2C(=O)N(Cc2ccccc2C(F)(F)F)[C@H]1c1ccc(CO)cc1 | 0.0865
11 | COc1ccc([Si](C)(C)[C@H]2[C@H](CCO)O[C@@]3(C(=O)N(Cc4ccc(NC(=O)[C@H](C)O)cc4)c4ccccc43)[C@@H]2C)cc1 | 0.728
12 | CCOC(=O)C[C@H]1[C@H](OC(=O)c2ccccc2-c2ccccc2)[C@@H](NC(=O)c2ccc3ccccc3c2)c2cc(OCCCO)ccc2N1C(=O)Cc1ccc(OC)cc1 | 0.0992
13 | COCCCN1C(=O)[C@@]2(c3ccc([N+](=O)[O-])cc3)CC(=O)N(CC34CC5CC(CC(C5)C3)C4)[C@@H]2c2ccc(CO)cc21 | 1
14 | C=C1C(=O)C=C2CN(C(=O)c3ccccc3)[C@@](Cc3ccc(OC)cc3)(C(=O)OC)[C@@H]12 | 1.29
15 | C=CCNC(=O)[C@H]1[C@@H]2C(=O)O[C@@H](c3ccccc3)[C@@H](c3ccccc3)N2[C@@H](c2ccc(OCCO)cc2)[C@]12C(=O)Nc1ccccc12 | -0.034
16 | COCCOC(=O)N1C(=O)[C@@]2(c3ccccc31)[C@H](c1ccc(O)cc1)N1[C@H](c3ccccc3)[C@H](c3ccccc3)OC(=O)[C@H]1[C@@H]2C(=O)N1CCCCCCC1 | 1.46
17 | C[N+](C)(C)CCCCNC(=O)[C@H]1C[C@H]2C(=O)N[C@@H](Cc3ccccc3)C(=O)N2[C@H]1c1cccc(OCCO)c1 | 1.48
18 | CC(C)[Si](C#CCCc1ccccc1)(O[C@H](c1ccccc1)c1cn(Cc2ccccc2)nn1)C(C)C | 0.709
19 | COc1ccc([Si](C)(C)[C@@H]2[C@@H](CC(=O)N3Cc4ccccc4C[C@H]3CO)O[C@]3(C(=O)N(Cc4cccc(N5CCOC5=O)c4)c4ccccc43)[C@H]2C)cc1 | 1.41
20 | CN1C(=O)[C@@H]2[C@@H](CC(COc3ccccc3)=C3[C@@H](CCc4ccccc4)OB(O)C[C@@H]32)C1=O | 0.127
21 | COc1cc(C(O)C2C=CC3C(=O)N(c4ccccc4)C(=O)C3N2Nc2ccccc2F)cc(OC)c1OC (configuration not stated) | 0.233
22 | CCCCN1CC=CC23O[C@@H]4/C=C\CCCOC(=O)C4[C@H]2C(=O)N(C(CO)C(C)C)[C@@H]3C1=O (some centres not stated) | 0.0549
23 | O=C1N(CCS(=O)(=O)c2ccccc2)c2ccccc2C[C@]12N=C(c1ccc(OCCCO)cc1)O[C@@H]2c1ccccc1 | 1.41
24 | O=C1NC(=O)C2C1C=CC(C(O)c1ccc([N+](=O)[O-])cc1)N2Nc1ccccn1 (configuration not stated) | -0.12

Row | SMILES | composite z-score
25 | O=C1[C@H]2C=C(I)[C@H](C[C@@H]2OCCCCCCO)[C@@]12CO2 | 1.12
26 | CN(C)C(=O)[C@]1(Cc2ccccc2)N=C(c2ccc(OCCCO)cc2)O[C@@H]1c1ccccc1CN=[N+]=[N-] | 1.04
27 | Cc1ccc(C(C)CC(O)C2C=CC3C(=O)N(C)C(=O)C3N2Nc2ccccc2)o1 (configuration not stated) | 0.941
28 | CCCCCCc1nc(-c2ccc(-c3ccc(Cl)c(Cl)c3)o2)cc2c1[Si](C(C)C)(C(C)C)OC2 | -0.577
29 | CC1CC/C=C\[C@H]2OC34C=CCN(c5ccc(Cl)cc5)C(=O)[C@H]3N(CCCCCCO)C(=O)[C@]4(C)C2C(=O)O1 (some centres not stated) | -0.518
30 | C=C(CCCC)/C(=C/C[C@H](OC(=O)c1ccncc1)c1cccc(OCCO)c1)c1cnc2ccccc2c1 | 1.11
31 | C[C@@H]1ON(c2ccccc2)[C@H](c2ccccc2)[C@H]1C(=O)O | 1.3
32 | CCOC(=O)C1=CC[C@@H](c2ccc(OC)cc2)N(S(=O)(=O)c2ccc(C)cc2)[C@H]1CC | 0.995
33 | COC(=O)[C@@]1(Cc2ccc(OC)cc2)[C@H]2c3cc(C(=O)N(C)C)[nH]c3C[C@H]2CN1C(=O)c1ccccc1 | -0.205
34 | CCCCC(O)C1C=CC2C(=O)N(c3ccccc3)C(=O)C2N1Nc1ccccc1 (configuration not stated) | -0.0278
35 | CC(C)OC(=O)CC(=O)CC(O)c1cccc([N+](=O)[O-])c1 (configuration not stated) | 0.461
36 | O=C1NC(=O)C2C1C=CC(C(O)c1ccc(B(O)O)cc1)N2Nc1ccc(Cl)cc1Cl (configuration not stated) | 0.529
37 | O=C1c2ccccc2[C@@]2(Cc3ccccc3N(Cc3ccccc3)C2=O)[C@H](c2ccc(CO)cc2)N1Cc1ccccc1Cl | -0.465
38 | CO[C@H]1O[C@H](CO)[C@@H](OC(=O)Nc2ccccc2)[C@H](OC(=O)Nc2ccccc2)[C@H]1OC(=O)Nc1ccccc1 | 0.943
39 | COCCCNC(=O)[C@@]1(CCS(=O)(=O)c2ccccc2)COC(c2ccc(OCCCO)cc2)=N1 | 1.31
40 | COc1ccc(C(O)C2C=CC3C(=O)NC(=O)C3N2Nc2ccc(Cl)cc2Cl)c2ccccc12 (configuration not stated) | 0.797
41 | O=C1C[C@@](C(=O)O)(c2ccc([N+](=O)[O-])cc2)[C@@H](c2ccc(CO)cc2)N1C1CCCCC1 | 1.01
42 | CC(C)(C)N1CC=CC23O[C@@H]4/C=C\CCCOC(=O)C4[C@H]2C(=O)N(CCCCCO)[C@@H]3C1=O (some centres not stated) | -1.06
